FBA Mtb inh: inhibits M. tuberculosis FBA enzyme | purified M. tuberculosis FBA, fluorescence read-out | inhibition, % at 1 µM | 2.3% of 360,000 active | AID 588726
Target sequence (P9WQA3 whole entry, looked up): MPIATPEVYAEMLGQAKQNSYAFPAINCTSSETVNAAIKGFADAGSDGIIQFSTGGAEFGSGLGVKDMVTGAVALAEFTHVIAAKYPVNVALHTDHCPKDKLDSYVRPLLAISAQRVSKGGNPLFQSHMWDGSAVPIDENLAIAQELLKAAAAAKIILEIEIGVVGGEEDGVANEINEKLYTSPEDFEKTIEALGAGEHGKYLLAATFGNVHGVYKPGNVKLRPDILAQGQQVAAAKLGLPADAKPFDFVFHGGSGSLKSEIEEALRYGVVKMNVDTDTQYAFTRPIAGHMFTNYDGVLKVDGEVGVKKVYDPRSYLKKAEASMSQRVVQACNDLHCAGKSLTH
GDH-TPI counter-1: GDH-TPI coupled enzyme inhibition counter-screen; GDH-TPI coupled enzyme counterscreen, NADH absorbance; inhibition, % at 4.8 µM; 1.2% of 360,000 active; in the data active = inhibition above about 30%
Vc quorum ag: induces V. cholerae light production without autoinducers | activation, % at 18.7 µM | V. cholerae BH1578 lux reporter, luminescence, 6 h | AID 588436 | 0.16% of 350,000 active; in the data active = activation mostly above about 9.7%, no sharp cut-off
CCHFV vOTU inh: blocks the CCHF virus ovarian tumor domain protease; CCHFV vOTU protease, Pep-AMC fluorescence; 0.55% of 370,000 active; AID 651958; inhibition, % at 11.5 µM; in the data active = inhibition above about 30%
Mtb FBA confirm: confirmation of M. tuberculosis fructose-bisphosphate aldolase inhibitors; shares compounds with FBA Mtb inh; purified M. tuberculosis FBA, fluorescence read-out; inhibition, % at 1 µM; 78% of 5,600 active; AID 651616
GDH-TPI counter-2: inhibits GDH-TPI coupling enzymes, flagging Mtb FBA hits; shares compounds with FBA Mtb inh; GDH-TPI coupled enzyme counterscreen, fluorescence; inhibition, % at 1 µM; 81% of 5,600 active; AID 652141; in the data active = inhibition above about 10%
GDH-TPI dose: inhibits GDH-TPI coupling enzymes in dose response. shares compounds with FBA Mtb inh. IC50, µM. AID 652145. 79% of 170 active. GDH-TPI coupled enzyme assay, fluorescence, artifact counterscreen; call rule not given here
Each line names hits and unclear results; the compound was inactive in the other large screens (follow-up assays come after a bar, where shown). Only some compounds are listed: those with a hit (about 3.9% of all), similar ones and a draw of the others. Cut-off read from the data, not from the text of the source, unless noted: active = inhibition above about 27%; inactive = the rest.

O=C(COC(=O)c1ccc(Cl)c(S(=O)(=O)N2CCCC2)c1)NC1CCCC1	none
Cc1cc(/C=C(\C#N)C(=O)OCC(=O)N(C)c2c(N)n(Cc3ccccc3)c(=O)[nH]c2=O)c(C)n1CC(C)C	none
NC(=O)c1ccccc1NS(=O)(=O)Cc1ccccc1	FBA Mtb inh 62 | Mtb FBA confirm 84 | GDH-TPI counter-2 66
CC(C)c1nc2oc3c(NCCO)ncnc3c2c2c1COC(C)(C)C2	FBA Mtb inh 88 | Mtb FBA confirm 129 | GDH-TPI counter-2 99
CC1(C(=O)NS(=O)(=O)c2cccs2)CCN1C(=O)c1ccco1 (stereo not given)	none
O=c1cc(-c2ccco2)oc2c1ccc1ccccc12	FBA Mtb inh 49 | Mtb FBA confirm active | GDH-TPI counter-2 active
O=C1CCC(=O)N1c1nc2nc(-c3ccccc3)cc(-c3ccccc3)n2n1	FBA Mtb inh 66.5 | Mtb FBA confirm 89.4 | GDH-TPI counter-2 62.2
Cc1ccn2c(c1)nc(=O)c1cc(S(=O)(=O)N3CCCCC3)ccc12	FBA Mtb inh 54 | Mtb FBA confirm 45 | GDH-TPI counter-2 39
COc1ccc2cc(CCNC(=O)c3ccco3)c(=O)[nH]c2c1	none
Cc1ccc(Nc2ccc(C(=O)O)cc2N)cc1	none (no result: FBA Mtb inh, GDH-TPI counter-1, Vc quorum ag)
O=C(O)CCc1nn2c3ccccc3nc2n(CCN2CCCCC2)c1=O	FBA Mtb inh 35 (no result: Vc quorum ag) | Mtb FBA confirm 117 | GDH-TPI counter-2 88
O=C(COC(=O)c1cccs1)NCCN1C(=O)CSC1=O	none
CS(=O)(=O)c1cc(N2CCOCC2)ccc1CNC[C@H]1O[C@@H](n2cnc3c(=O)[nH]c(N)nc32)[C@H](O)[C@@H]1O	none (no result: GDH-TPI counter-1, Vc quorum ag)
Cc1cccc(NC(=O)CNC(=O)COc2ccc(-c3ccc(C#N)cc3)cc2)c1C	FBA Mtb inh 29 | Mtb FBA confirm 101 | GDH-TPI counter-2 80
CC(/C=C1\SC(=S)N(NC(=O)c2ccc(C)cc2)C1=O)=C\c1ccccc1	none (no result: CCHFV vOTU inh)
CC(=O)NC(c1cccc(F)c1)c1nc(-c2ccc(C)c(C)c2)cs1 (stereo not given)	none
COCc1cc(C)nc(NCCO)c1C#N	none
CN(CC(=O)Nc1cccc(F)c1)C(=O)C1CCN(C(=O)c2ccc(Cl)cc2)CC1	none
COc1ccc(CC(NC(C)=O)C(=O)NC2CCN(c3nc(C)cc(C)c3C#N)CC2)cc1OC (stereo not given)	FBA Mtb inh 31 | Mtb FBA confirm 162 | GDH-TPI counter-2 121
CC(=O)N1CCN(c2cc3c(cc2F)c(=O)c(C(=O)O)cn3C2CC2)CC1	FBA Mtb inh 30.2 | Mtb FBA confirm 186.8 | GDH-TPI counter-2 139.6
CC(=O)Nc1ccc(SCC(=O)N(CCC#N)c2cc(C)cc(C)c2)cc1	none
Cc1cscc1-c1nc(NCC2CC2)nc2ccsc12	FBA Mtb inh 37 | Mtb FBA confirm 127 | GDH-TPI counter-2 100
COc1ccc(CCNC(=O)c2cc3c(=O)n4ccccc4nc3n(CCCN3CCOCC3)c2=N)cc1OC	none
Cc1c(C(=O)O)c(=O)n(-c2ccccc2)n1-c1ccccc1	none
Cc1ccc(S(=O)(=O)N(C)C)cc1NC(=O)C1CCCCN1S(=O)(=O)c1ccccc1 (stereo not given)	FBA Mtb inh 106 | Mtb FBA confirm 132 | GDH-TPI counter-2 108
Cc1cc(=O)oc2cc(OCC(=O)OCC(=O)N3CCC(C)CC3)ccc12	FBA Mtb inh 42 | Mtb FBA confirm 182 | GDH-TPI counter-2 131
Cc1ccc(S(=O)(=O)Oc2ccc(C3C4=C(CCCC4=O)OC4=C3C(=O)CCC4)cc2)cc1	none
CCOC(=O)C(NC(=O)c1ccccc1)=C(C)C	none
Cc1ccc(C2C3=C(CC(C)(C)CC3=O)Nc3onc(C)c32)cc1 (stereo not given)	FBA Mtb inh 46 | Mtb FBA confirm inactive | GDH-TPI counter-2 inactive
COc1ccc(/C=C2\SC(=O)N(CCNC(=O)C3CC4C=CC3C4)C2=O)cc1 (stereo not given)	none
CCOC(=O)COc1ccc2c(c1)C(=O)CC1(CCN(C(C)=O)CC1)O2	FBA Mtb inh 57 | Mtb FBA confirm active | GDH-TPI counter-2 active
O=C(NCCN1CCOCC1)c1ccc([N+](=O)[O-])cc1[N+](=O)[O-]	none
N#Cc1ccc(-c2ccc(OCC(=O)Nc3cccnc3)cc2)cc1	FBA Mtb inh 43 | Mtb FBA confirm 116 | GDH-TPI counter-2 85
Cc1ccc(C(=O)N2CCCN(c3nc4cc5c(cc4cc3C#N)OCO5)CC2)cc1	FBA Mtb inh 45 | Mtb FBA confirm 145 | GDH-TPI counter-2 88
CCOC(=O)c1cc(-c2ccc(OC)cc2)nc2c1c(C)nn2CCC#N	FBA Mtb inh 31.3, GDH-TPI counter-1 31.4 | Mtb FBA confirm 76.3 | GDH-TPI counter-2 59.9
O=C(O)c1ccc(Nc2c3ccccc3nc3ccccc23)cc1	FBA Mtb inh 98 | Mtb FBA confirm active | GDH-TPI counter-2 active
CC(C)(C)C1=NN=C2c3ccccc3C(=O)C21 (stereo not given)	none
C=CCNC(=S)N/N=C/c1ccc(-c2ccc(Br)cc2)o1	none
O=C(O)/C(=C\c1ccc(F)cc1)c1ccc(-c2ccccc2)cc1	none
CCN1CCCC1CNc1ncnc2c1[nH]c1ccc(Cl)cc12 (stereo not given)	none
COC(=O)C1=C(c2cccc(OCc3ccccc3)c2)C[C@@H]2CC[C@H]1N2C(=O)NCCOc1ccccc1Cl	none
COc1ccc(/C=N/NC(=O)CCNc2n[nH]c(=O)[nH]c2=O)c(OC)c1	none
CCN1CCN(C(=O)COc2ccc3c(c2)C(=O)CC2(CCN(C(C)=O)CC2)O3)CC1	FBA Mtb inh 33 | Mtb FBA confirm 61 | GDH-TPI counter-2 56
O=C(CSc1ncnc2ccccc12)Nc1cccc(S(=O)(=O)N2CCCC2)c1	none
C(=C\c1nc2ccccc2[nH]1)/c1ccccc1	FBA Mtb inh 32, GDH-TPI counter-1 37 | Mtb FBA confirm active | GDH-TPI counter-2 active
CC(=O)c1ccc(N2CCN(C(=O)CCCn3c(=O)[nH]c4ccccc4c3=O)CC2)cc1	none
O=c1c(O)c(-c2ccccc2)oc2cc(O)cc(O)c12	none
CN1C(=O)c2ccccc2N(C)C1c1cccs1 (stereo not given)	FBA Mtb inh 36 | Mtb FBA confirm 200 | GDH-TPI counter-2 136
CC(=O)Nc1ccc(-c2ccnc3c2CC(C)(C(=O)NCc2ccco2)O3)cc1 (stereo not given)	none
CC(=O)c1c(C)[nH]c(C(=O)COc2ccc3ccc(=O)oc3c2)c1C	FBA Mtb inh 50.2 | Mtb FBA confirm 91.8 | GDH-TPI counter-2 51.5
Nc1nnc(-c2ccncc2)s1	FBA Mtb inh 52.3 | Mtb FBA confirm inactive | GDH-TPI counter-2 inactive
COc1cccc(CN2CC(C(=O)NCCc3cn4cccnc4n3)CCC2=O)c1 (stereo not given)	FBA Mtb inh 47 | Mtb FBA confirm 102 | GDH-TPI counter-2 71
N#Cc1c(Nc2ccccc2Cl)s[nH]c1=O	none
C/C(=N/N=C(/N)SCc1ccccc1)C(C)(C)C	none
N#C/C(=N\Nc1ccc(F)cc1)C(=O)C1CC1	FBA Mtb inh 36.8 | Mtb FBA confirm 63.3 | GDH-TPI counter-2 58.7
COc1ccc2oc(=Nc3cccc(F)c3)c(C(N)=O)cc2c1	FBA Mtb inh 39 | Mtb FBA confirm inactive | GDH-TPI counter-2 inactive

Compound activity: PubChem BioAssay, several laboratories
